Rows were chosen to be rich in hits. Some 10% of all compounds tested hit in one or more screens of this group.
L major viab = Leishmania major promastigote growth inhibition, primary screen; Leishmania major promastigotes, resazurin fluorescence viability; inhibition, % at 10 µM; 200,000 compounds, 9% hits; AID 1063, 2008; in the data active means inhibition above about 50%;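 further: promastigotes grown with compound for 44 hours at 28 °C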
bCat KO growth = primary screen for growth suppressors in beta-catenin knockout HCT116 cells (colon tumor, human); HCT116 beta-catenin knockout viability, CellTiter-Glo, 60 h; active compounds read low; viability, % at 10 µM; 140,000 compounds, 1.5% hits; AID 818, 2007;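 active means viability at or under a set limit, the compound median less 4 SD, cut at about 6% in these data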;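 further: 0% = Hyamine 1622 control at 20 µM and 100% = untreated cell control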
p97 inhibitor = inhibitors of human p97 ATPase, primary screen, biochemical. inhibition, % at 8 µM. AID 1481, 2009. Transitional endoplasmic reticulum ATPase (Homo sapiens), P55072. recombinant p97 ATPase, Kinase-Glo ATP luminescence, 3 h. 220,000 compounds, 0.42% hits; in the data active means inhibition above about 15%;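 further: 0% = DMSO vehicle and 100% = wells lacking enzyme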
Target sequence (P55072 whole entry, looked up): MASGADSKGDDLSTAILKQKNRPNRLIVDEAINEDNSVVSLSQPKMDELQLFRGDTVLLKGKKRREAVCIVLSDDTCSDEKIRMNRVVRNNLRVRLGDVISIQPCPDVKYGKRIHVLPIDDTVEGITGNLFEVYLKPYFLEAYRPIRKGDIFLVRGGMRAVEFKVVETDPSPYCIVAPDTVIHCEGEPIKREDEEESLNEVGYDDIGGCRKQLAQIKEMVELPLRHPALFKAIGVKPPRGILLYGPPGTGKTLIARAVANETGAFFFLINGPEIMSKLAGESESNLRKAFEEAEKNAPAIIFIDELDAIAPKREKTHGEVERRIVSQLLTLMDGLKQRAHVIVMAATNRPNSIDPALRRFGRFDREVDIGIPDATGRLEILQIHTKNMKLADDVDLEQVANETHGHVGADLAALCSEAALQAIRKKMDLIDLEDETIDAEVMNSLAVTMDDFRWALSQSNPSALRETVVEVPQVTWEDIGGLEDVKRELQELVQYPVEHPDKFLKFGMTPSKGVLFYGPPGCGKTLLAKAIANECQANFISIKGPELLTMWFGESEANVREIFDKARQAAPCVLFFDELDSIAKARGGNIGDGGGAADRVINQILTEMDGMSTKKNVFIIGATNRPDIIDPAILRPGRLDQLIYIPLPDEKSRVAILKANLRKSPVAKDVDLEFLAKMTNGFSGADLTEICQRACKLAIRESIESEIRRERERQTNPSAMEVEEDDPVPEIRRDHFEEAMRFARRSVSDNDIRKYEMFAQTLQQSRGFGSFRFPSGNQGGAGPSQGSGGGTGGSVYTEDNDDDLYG
HCT116 PTEN-null = growth suppression of PTEN-null HCT116, primary screen, cell-based, CellTiter-Glo; HCT116 PTEN-null viability, 60 h; active compounds read low; viability, % at 10 µM; 140,000 compounds, 1.2% hits; AID 827, 2007;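 active means viability at or below a set limit, 4 SD under the median of all tested compounds, cut at about 3.7% in these data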;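 further: PTEN knockout HCT116 line with beta catenin targeted HCT116 as companion control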
ROMK primary = ROMK potassium channel modulators, primary screen, cell-based, thallium flux, MLSMR library. ATP-sensitive inward rectifier potassium channel 1 (Homo sapiens), P48048. B-score at 10 µM. Tet-inducible ROMK, thallium flux fluorescence; actives lie on both sides. 130,000 compounds, 2% hits;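 active means signal ratio slope over the read window, or its plate-corrected B-score, at least 3 SD from the plate mean, either direction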;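 further: B-score of the F/F0 ratio slope over 7 to 12 s after thallium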
Insulin prom inh = inhibitors of insulin promoter-driven GFP, primary screen, imaging, TRM-6 cells (human fetal islet line), eGFP reporter, cell count. 130,000 compounds, 0.9% hits. AID 1273, 2008. inhibition, % at 2 µM. reporter expression induced with tamoxifen;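 active means inhibition above the mean plus 3 SD, with well images judged a real hit on visual review, cut at about 60% in these data, passing the limit was not always enough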
Numbers without * were called inactive; nt = no result given; ! = a repeat was not active.

SMILES | L major viab | bCat KO growth | p97 inhibitor | HCT116 PTEN-null | ROMK primary | Insulin prom inh
Cc1nc2ccccc2n1/N=C/c1cccnc1 | 14 | 85 | -2 | 87 | 1.2 | 31
CC1(C)O[C@H]2OC([C@H](O)CON3C(=O)c4ccccc4C3=O)[C@H](O)[C@H]2O1 (stereo partly specified) | -4 | 89 | 2 | 96 | 0.73 | -264
CNCc1c(C)nn(-c2ccccc2)c1C | -6 | nt | -3 | nt | 0.53 | 50
COc1cc(CNCCc2ccccc2)cc(Cl)c1OCc1ccccc1 | 91* | nt | -5 | nt | -3.3 | -35
CCOC(=O)c1sc2nc3c(SCCC(=O)O)cc(C(=O)c4cc(OC)ccc4O)cn3c(=O)c2c1C | -12 | nt | -6 | nt | 0.029 | nt
Cc1cc(/C=N/Nc2nc(N)ncc2[N+](=O)[O-])c(C)n1-c1cccc(C(F)(F)F)c1 | nt | nt | 4 | nt | nt | nt
O=C(OCCN1C(=O)c2cccc3c(N4CCOCC4)ccc(c23)C1=O)c1ccccc1Cl | 86* | 5.3* | -4 | 5 | nt | 14
c1ccc2c3c([nH]c2c1)C(C1CCCCC1)N(Cc1ncc[nH]1)CC3 (stereo unspecified) | 47 | nt | -1 | nt | -0.92 | nt
CC(=O)c1c(N)c(C#N)c(C)n1-c1ccc(Br)cc1 | 2 | 92 | 2 | 92 | nt | 0
C=CCc1ccc(OCC(O)CN2CCCCC2C)c(OC)c1 (stereo unspecified) | 93* | 88 | 2 | 87 | nt | -6
O=C(COC(=O)c1ccc2c(c1)C(=O)N(c1cccc3ncccc13)C2=O)c1ccc(Cl)cc1 | -9 | 85 | 3 | 100 | 0.0044 | -16
CCCOc1ccc([N+](=O)[O-])cc1C1NC(=S)NC(c2ccccc2)=C1C(=O)OCC (stereo unspecified) | 100* | 67 | -7 | 67 | nt | 0
CC(NC(=O)C1CCCN(S(=O)(=O)c2cnc[nH]2)C1)c1ccccc1 (stereo unspecified) | -6 | 101 | 18* | 102 | nt | nt
Cc1ccc2nc(N3CC(=O)Nc4ccccc43)nc(-c3ccccc3)c2c1 | 7 | 1.4* | 1 | 1.2* | -0.56 | nt
Cc1ccc2cc(C=C(C#N)C#N)c(N3CCCCC3)nc2c1 | 99* | 64 | -5 | 38 | -0.4 | 0
CCOc1ccc(CN2CCN(Cc3cccc4c3OCO4)CC2CCO)cc1 (stereo unspecified) | 77* | nt | -3 | nt | 0.028 | nt
Cc1ccc(S(=O)(=O)Nc2ccc(-c3cn4ccc(C)cc4n3)cc2)cc1 | 19 | 82 | 8 | 81 | -0.51 | -26
C#CCn1cc(/C=N/NC(=O)c2cc3ccccc3o2)c2ccccc21 | 3 | 79 | 5 | 67 | 1.1 | 20
Cc1cc(-c2csc(NC(=O)c3ccc(=O)[nH]c3)n2)c(C)n1Cc1ccccc1 | -9 | nt | 7 | nt | 0.24 | nt
C=CCNC(=O)COc1ccc(S(=O)(=O)Nc2ccc(OCC)cc2)cc1 | 60* | 85 | 6 | 89 | -0.47 | -22
CC(=O)c1cc(CN2CCC(N3CCC(C(=O)NC(C)C)CC3)CC2)cs1 | -4 | nt | 6 | nt | 0.14 | 13
Cc1onc(-c2ccccc2Cl)c1C(=O)N1CCN(c2nc3ccccc3s2)CC1 | 51* | 29 | 3 | 38 | -0.48 | -44
CCC(NC(=O)NCc1ccccc1)(C(F)(F)F)C(F)(F)F | 0 | 92 | 5 | 90 | nt | 71*
N#CC1=C(N)Oc2nc(-c3ccccc3)[nH]c2C1c1cccnc1 (stereo unspecified) | 19 | 85 | 6 | 86 | -0.81 | nt
COc1ccc(C2OC(=O)CC2C(=O)NCc2ccc(Cl)cc2)cc1OC (stereo unspecified) | 17 | nt | 5 | nt | -0.0018 | -75
SMILES | L major viab | bCat KO growth | p97 inhibitor | HCT116 PTEN-null | ROMK primary | Insulin prom inh
O=C(CSc1nnc2c(Cl)cc(Cl)cn12)N1CCN(S(=O)(=O)c2ccccc2)CC1 | 4 | 86 | 2 | 97 | -0.83 | nt
OCCNc1nc(Nc2ccc(O)cc2)nc2ccccc12 | nt | nt | 6 | nt | nt | nt
CC(C)Cc1nc(N2CCN(C(=O)c3ccccc3)CC2)c(C#N)c2c1CCC2 | 40 | 11 | -7 | 16 | nt | 49
N=c1c2c(n(Cc3ccc(Br)cc3)c3c1CCC3)CCCC2 | 100* | 7 | -1 | 7 | -1.3 | 17
Cc1nc2ncccn2c1-c1csc(Nc2ccc(O)cc2)n1 | 10 | nt | 9 | nt | -0.14 | nt
Cc1ccc(Nc2nnc(SCn3nnc4ccccc4c3=O)s2)cc1 | 69* | 90 | -7 | 82 | 0.48 | -10
NN(CCO)C(=S)Nc1ccc(Cl)cc1 | -4 | nt | 1 | nt | nt | nt
COc1cc2[nH]c(=O)n3nc(-c4ccccc4)nc3c2cc1OC | 50* | 62 | 3 | 46 | 0.45 | 30
Cc1ccc2nc(C)cc(Cl)c2c1 | -6 | nt | 4 | nt | 0.71 | 18
CCOC(=O)C1CCCN(CCC(=O)Nc2ccc3c(c2)CCC3)C1 (stereo unspecified) | 90* | 87 | 1 | 93 | -1.5 | nt
Cc1coc2c1C(=O)C(=O)c1c-2ccc2c1CCCC2(C)C | 98* | nt | 5 | nt | nt | nt
CC(=O)Nc1nc(C)c(-c2csc(Nc3ccc(O)cc3)n2)s1 | 63* | 13 | 8 | 18 | nt | 3
NC(=S)N/N=C/c1ccc(C(F)(F)F)cc1 | 70* | 31 | -9 | 29 | -0.38 | 0
O=c1c(/C=N/N2CCOCC2)c(C(F)(F)F)[nH]n1-c1ccccc1 | -6 | nt | 8 | nt | 1.1 | nt
CCCn1nc(C(=O)Nc2nc3ccccc3[nH]2)c2ccccc2c1=O | 93* | 81 | -2 | 74 | 0.025 | 68
O=C(Nc1ccc(N2CCCC2)c(Cl)c1)c1ccco1 | 0 | 89 | -2 | 96 | -0.16 | 0
CCOc1cc(/C=N/NC(=O)c2ccc(CN3CCOCC3)cc2)ccc1OCc1ccccc1 | 98* | 61 | -5 | 57 | 0.029 | -14
Cc1cc(C)c2c(N)c(C(=O)c3ccc(Cl)cc3)sc2n1 | 71* | 86 | 9 | 78 | 1 | 72*
Cc1ccc(C(c2nnnn2Cc2cccs2)N2CCN(Cc3ccc4c(c3)OCO4)CC2)cc1 (stereo unspecified) | 78* | 70 | -1 | 66 | -2.1* | nt
Cc1cccc(NC(=O)CN2C(=O)N/C(=C/c3cc(C)n(C)c3C)C2=O)c1 | -7 | nt | 10 | nt | 0.18 | 83*
COc1coc(C(O)C[N+](=O)[O-])cc1=O (stereo unspecified) | -6 | 92 | 0 | 106 | -0.92 | nt
Cc1ccc(NC(=O)Cn2c(O)c(N=NC(=O)c3cc4ccccc4cc3O)c3ccccc32)cc1 | -9 | 42 | 3 | 4 | nt | nt
CS(=O)(=O)N1CCC(C(=O)NCCN2CCN(Cc3ccccc3)CC2)CC1 | -5 | 89 | 0 | 101 | -0.42 | nt
COc1cc(CNCc2cccs2)ccc1OCC(N)=O | -3 | 99 | 0 | 90 | nt | -2
O=C(NC1CC1)c1ccc(-n2cccc2)cc1 | -13 | nt | 2 | nt | 0.98 | nt
O=C(Cc1ccccc1)N1CCN=C1SCc1ccc([N+](=O)[O-])cc1 | 93* | 70 | 5 | 77 | nt | nt
COc1cccc(/C=C/C(=O)c2ccc(C)c([N+](=O)[O-])c2)c1 | 76* | 2.7* | 6 | 2.4* | nt | 30
Cc1[nH]c2ccccc2c1C(=O)CSC(=S)N1CCCCC1 | 7 | 91 | 3 | 91 | 0.26 | -33
CCOCCCNC(=S)NCCCNc1nc2c(C)cc(C)cc2cc1C#N | 10 | nt | -1 | nt | nt | nt
